One molecule from PubChem BioAssay AID651671 (Sanford-Burnham Center for Chemical Genomics, 2012) can be followed below.

SMILES strings stand for the structures. The list shows a part of the results. Unmarked numbers belong to inactive results.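 How the source made its calls: active means activation of at least 7% in one or more replicates; inactive means the rest.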

The nature of the assay: activation of alpha-dystroglycan glycosylation – single concentration, Pro5-aDG cells, confirmation (AID 651671).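 Further: cells exposed to compound for two days before detection; 0% = DMSO-treated Pro5 cells and 100% = DMSO-treated B10-LARGE cells.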 The settings on record: alpha-DG glycosylation, IIH6 AlphaLISA, active compounds read high, screened at 10 µM (by protocol), scaled to LARGE-overexpressing B10 cells as 100%.

As to `CNCC(O)c1cc(F)c(OCc2ccccc2)c(OCc2ccccc2)c1F` (stereo unspecified), the activation was 4%.
